In all, about 65,000 compounds went through this assay and about 2,100 (3.2%) showed an effect of 50% or more. The median lay at about -52%. Shown is part of a subset that was picked to be rich in strong results.

This test concerns Plasmodium falciparum. Briefly: Screen against P. falciparum Asexual Blood Stage (ABS), at 5uM. It is filed as functional, Dd2. Conditions: tested at 5 uM.
Take `CSCCCN1CCCC(Cn2ccnc2)C1` (configuration not stated): the INHIBITION is listed as -62%.

With `Fc1ccc(OCCNC2CCN(Cc3ccccn3)CC2)c(F)c1`, the INHIBITION was 69.8%.

As for `CS(=O)(=O)N1Cc2ccnn2CC(C(=O)NCc2cccnc2)C1` (configuration not stated), the INHIBITION is -95.4%.

Regarding `CN(Cc1ccc(F)cc1F)Cc1cc2c(cc1Br)OCCO2`, the INHIBITION is on record as -30.1%.

For the compound `Cc1cc(-c2cccnc2)nc(C2CCCN2S(C)(=O)=O)n1` (configuration not stated), the INHIBITION is -29.8%.

As for `Cc1ncsc1CN1CC[C@H](O)[C@@H](n2cnc3c(N)ncnc32)CC1`, the INHIBITION is -98.6%.

On to `Cc1cc(C(=O)N2CCCC(n3cncn3)C2)nn1C` (configuration not stated), for which the INHIBITION was -8.41%.

With `CC[C@H]1CN(C(=O)c2ccc(-n3cnnc3)nc2)CC[C@@]1(C)O`, the INHIBITION is recorded as -129%.

`Cc1cc(NCc2ccc(C#N)cc2)n2nc(C)cc2n1`: the INHIBITION was -88.7%.

Take `CC(NC(=O)NC1CCN(Cc2ccncc2)CC1)c1cccc(F)c1` (configuration not stated): the INHIBITION worked out at -98.2%.

Consider `COCC(=O)N1CCC(Oc2cccc(C)c2)CC1`, for which the INHIBITION is -127%.

As for `CC(C)c1nn(C)c(N(C)C)c1CNCc1cccc2cccnc12`, the INHIBITION worked out at 67.5%.

For the compound `CN(CCC#N)C(=O)Cn1nnnc1C(C)(C)C`, the INHIBITION is on record as -112%.

Turning to `CCn1cnnc1C1CCN(C(=O)c2cnn(C(C)(C)C)c2)CC1`, the INHIBITION is recorded as -133%.

On to `c1nc(CCNc2nc(C3CC3)nc3c2CCNCC3)c[nH]1`, for which the INHIBITION stood at -79.3%.

On to `CN(Cc1ccccc1)CC(O)Cn1cnc2ccccc2c1=O` (configuration not stated), for which the INHIBITION was found to be -2.56%.

On to `COc1nccnc1N1CCC(C(=O)O)(n2ccc(C(C)(C)C)n2)CC1`, for which the INHIBITION was -5.61%.

As for `CC(Cn1cccn1)NCc1cnc(N2CCCC2)nc1` (configuration not stated), the INHIBITION was found to be -141%.

With `COCCCNC(=O)CN1CCOC(c2ccccc2)C1` (configuration not stated), the INHIBITION stood at -41.4%.

On to `Cc1nc2c(c(N(C)Cc3ccccc3-n3cccn3)n1)CCNCC2`, for which the INHIBITION was -3.02%.

Take `COCc1cc(O)nc(C2CCCN(Cc3ccc(OC)cc3)C2)n1` (configuration not stated): the INHIBITION was -29.3%.

As for `CN1CC(c2ccccc2)CC2(CCN(CC(=O)N(C)C)CC2)C1` (configuration not stated), the INHIBITION was 53.8%.

Consider `COC(=O)CCC(=O)NCc1cccnc1N1CCc2ccccc2C1`, for which the INHIBITION is 58.5%.

For the compound `CC(C)N(C)Cc1cncc2c1CCN(C(=O)c1ccccc1F)C2`, the INHIBITION is -44.1%.

For the compound `Cc1cc(NC(=O)CN2CCCC2c2noc(C)n2)n(C(C)(C)C)n1` (configuration not stated), the INHIBITION was found to be -108%.

Turning to `Cn1cc(C2CCCN2CCC(=O)N2CCc3sccc3C2)cn1` (configuration not stated), the INHIBITION was -37.7%.

Take `C1CC(c2noc(C3CC3)n2)N(Cc2nnc(C3CC3)o2)C1` (configuration not stated): the INHIBITION is on record as -1.02%.

`CCNC(=O)[C@@H]1C[C@H](N)CN1Cc1ccc(-c2ccccc2C#N)o1`: the INHIBITION is reported as -5.25%.

For the compound `Cc1nn(C)c(N2CCOCC2)c1CNCc1ccc(CO)c(F)c1`, the INHIBITION is reported as -77.5%.

In the case of `Cc1ccc(CS(=O)(=O)NCc2ccco2)cc1`, the INHIBITION is -31.4%.

For the compound `COc1ncccc1CN1CCC2(CC1)CN(c1ccccn1)CCO2`, the INHIBITION worked out at 56.5%.

Take `CC(C)(CNC(=O)CCCOc1cccc(F)c1)C(N)=O`: the INHIBITION is on record as 44.9%.

For `Cc1cccc(N2CC[C@H]3CO[C@H](CN(C)Cc4ccco4)[C@H]3C2)n1`, the INHIBITION worked out at 50.7%.

As to `Cc1cc(N(C)CCN(C)C)n2nc(C)cc2n1`, the INHIBITION is given as -113%.

On to `O=C(CC1COCCN1S(=O)(=O)c1ccccc1)NCc1ccccn1` (configuration not stated), for which the INHIBITION was -170%.

Regarding `CO[C@H]1CN(C(C)C)C[C@@H]1NC(=O)c1cc(-c2ccccc2F)n[nH]1`, the INHIBITION is reported as -41.9%.

On to `O=C(c1cscn1)N1CCC2(CCN(S(=O)(=O)c3ccccc3)C2)C1` (configuration not stated), for which the INHIBITION is -20.8%.

In the case of `Cn1cc(NC(=O)c2cccc(-n3cnnn3)c2)cn1`, the INHIBITION is -36%.

Consider `CN1CCO[C@@H]2CN(S(=O)(=O)c3ccccc3)CC[C@@H]2C1`, for which the INHIBITION is 33.8%.

Consider `CCC(Nc1ccc(CCN2CCCCC2)cc1)C(N)=O` (configuration not stated), for which the INHIBITION was 1.58%.

Take `CN1CCOCC2(CCCN(C(=O)c3ccc(-n4cccc4)cc3)C2)C1` (configuration not stated): the INHIBITION is recorded as 28.9%.

Consider `CCc1c(C)nc2cc(C3CCN(Cc4ccc(F)cc4)C3)nn2c1O` (configuration not stated), for which the INHIBITION is recorded as 14.3%.

For the compound `N#CC(NC(=O)CCCOc1cccnc1)c1ccc(F)cc1F` (configuration not stated), the INHIBITION is recorded as -69.7%.

`Fc1ccc(CN2CCCCC2Cn2cncn2)c2ncccc12` (configuration not stated): the INHIBITION is listed as 65.8%.

With `Cn1nccc1C(=O)Nc1cc(C(F)(F)F)c[nH]c1=O`, the INHIBITION was 56.5%.

For the compound `c1ccc(-n2nnnc2CNCC2CCCN2c2cccnn2)cc1` (configuration not stated), the INHIBITION is reported as -59.9%.

For `CCOc1ccccc1CNC(=O)N1CCC(n2cncn2)CC1`, the INHIBITION is recorded as -19.1%.

Take `CC(C)(C)c1ccc(S(=O)(=O)CCN2CCNC(=O)CC2)cc1`: the INHIBITION is on record as -97.7%.

In the case of `Cc1noc(C)c1CC(=O)N1CCCN(C)c2ccc(Cl)cc21`, the INHIBITION was -70.5%.

Consider `O=C(NCC(=O)N1CCCc2ccccc21)c1c(O)cc(F)cc1F`, for which the INHIBITION is listed as -115%.

Consider `COc1cccc(-c2ncc(CN3C[C@H]4CC[C@@H](C3)N(C)C4=O)s2)c1`, for which the INHIBITION is on record as -211%.

Take `COc1cn(CC(N)=O)c(CSc2nccc(C)n2)cc1=O`: the INHIBITION is -34.1%.

For the compound `Cc1cc2c(cc1C)C(NC1CC1)CCCO2` (configuration not stated), the INHIBITION is -3.02%.

With `O=C1N(Cc2cccc(F)c2F)CCCC1(O)CNC1CCCC1` (configuration not stated), the INHIBITION stood at 60.2%.

For `Cc1cccc(CN2Cc3ccnn3CC(COCC3CC3)C2)n1` (configuration not stated), the INHIBITION is on record as -11.3%.

With `O=C(CN1CCOc2ccc(Cl)cc21)NCCCn1ccnc1`, the INHIBITION was -30.7%.

Take `COc1cc2nc(NCc3cc(C)on3)nc(N)c2cc1OC`: the INHIBITION came to 61.4%.

On to `COc1ccc(-n2cccn2)c(CN2CCC3(CCCNC3)C2)c1` (configuration not stated), for which the INHIBITION worked out at 68.3%.

For `O=C(N[C@@H]1CCCNC1)C1(Oc2ccc(Cl)cc2)CCNCC1`, the INHIBITION is -14.3%.

In the case of `Cc1ccc(CNCC2CCN(CC(O)c3ccccc3)CC2)o1` (configuration not stated), the INHIBITION turned out to be 62.5%.

Consider `Cc1ccc(-n2ncc3c2CCCC3N)cc1C` (configuration not stated), for which the INHIBITION is 7.06%.

With `CN(C)CCN(Cc1ccc(Cl)cc1)C(=O)c1cnccn1`, the INHIBITION came out at 35.1%.

Turning to `CN1CCC2(CCCN(S(=O)(=O)c3ccc(-c4cnco4)s3)C2)C1` (configuration not stated), the INHIBITION came out at 52.1%.

Take `Cc1ccc([C@]2(O)CC[C@H]3CN(Cc4cccc(Cl)c4Cl)C[C@H]32)nc1`: the INHIBITION is on record as -9.78%.

In the case of `CN1CCS(=O)(=O)[C@@H]2CCN(C(=O)c3ccccc3)CC[C@@H]21`, the INHIBITION was found to be -102%.

For `OC(CN1CCN(CCOCC(F)(F)F)CC1)c1ccccc1` (configuration not stated), the INHIBITION is listed as -64.4%.

Take `CCN(C)C[C@@H]1CN(C(=O)c2cc(C(F)(F)F)n[nH]2)C[C@@H]1CO`: the INHIBITION is listed as -5.31%.

The values above are taken from ChEMBL document CHEMBL4513216, “Probing the Open Global Health Chemical Diversity Library for Multistage-Active Starting Points for Next-Generation Antimalarials” (ACS Infect Dis, 2020).
